Here are results for 45 molecules from the antibiotic and cytotoxicity screens of Wong et al. (2023).

Molecules are shown by their SMILES. In all, about 39,000 compounds went through this assay and about 500 (1.3%) were called active. The entries come from a sample that favours actives as a whole.

The test system of the experiment is S. aureus RN4220. Put plainly: growth inhibition call (relative growth <= 0.2). The note with it: 50 µM.
Take `CC(C)(O/N=C(\C(=O)N[C@@H]1C(=O)N2C(C(=O)O)=C(C[n+]3ccccc3)CS[C@H]12)c1csc(N)n1)C(=O)O`: the growth inhibition call is “inactive”. Take `C=CC1=C(C(=O)O)N2C(=O)[C@@H](NC(=O)/C(=N\O)c3csc(N)n3)[C@H]2SC1`: the growth inhibition call is “active”. In the case of `CO[C@@H]1CN(C)C(=O)c2cc(NC(=O)Nc3ccc(Cl)cc3)ccc2OC[C@@H](C)N(C(=O)Nc2c(C)noc2C)C[C@@H]1C`, the growth inhibition call is “inactive”. As for `NCC[S@@](=O)c1c(-c2ccc(F)cc2)[nH]c2ccccc12`, the growth inhibition call was “inactive”. Take `Clc1ccc(COC(Cn2ccnc2)c2ccc(Cl)cc2Cl)c(Cl)c1.O=[N+]([O-])O` (stereo not given): the growth inhibition call is “inactive”. For the molecule `COc1ccc(NC(=O)Nc2cccc3c2O[C@@H](CN(C)C(=O)Nc2ccc(C(F)(F)F)cc2)[C@@H](C)CN([C@@H](C)CO)C3=O)cc1`, the growth inhibition call was “inactive”.

`Cc1noc(C)c1S(=O)(=O)N(C)C[C@@H]1Oc2ccc(NC(=O)C3CC3)cc2CC(=O)N([C@@H](C)CO)C[C@@H]1C`: the growth inhibition call is “inactive”. As for `COC(=O)c1c(OC)cc2c(c1C)Oc1c(Cl)c(O)c(Cl)c(C)c1C(=O)O2`, the growth inhibition call is “inactive”. Next, `O=C1OC(c2ccc(O)cc2)(c2ccc(O)cc2)c2ccccc21`: “inactive”. Next, `COc1ccc(C2=N[C@@H](c3ccc(Cl)cc3)[C@@H](c3ccc(Cl)cc3)N2C(=O)N2CCNC(=O)C2)c(OC(C)C)c1`: “active”; `C[C@@H]1CN([C@@H](C)CO)C(=O)c2cccc(NC(=O)Nc3ccc(C(F)(F)F)cc3)c2O[C@H]1CN(C)C(=O)Nc1ccc(F)cc1`: “active”; `Cc1noc(C)c1S(=O)(=O)Nc1ccc2c(c1)C(=O)N([C@@H](C)CO)C[C@H](C)[C@@H](CN(C)C(=O)Nc1ccc3c(c1)OCO3)O2`: “inactive”. On to `Cc1noc(C)c1S(=O)(=O)Nc1ccc2c(c1)CC(=O)N([C@@H](C)CO)C[C@H](C)[C@H](CN(C)S(=O)(=O)c1cn(C)cn1)O2`, for which the growth inhibition call was “inactive”. As for `CC(C)[C@@H](CS(=O)(=O)C(C)C)N1C(=O)[C@@](C)(CC(=O)O)C[C@H](c2cccc(Cl)c2)[C@H]1c1ccc(Cl)cc1`, the growth inhibition call is “inactive”. For `O=C(NO)c1cn(CC(=O)N2CCC3(CC2)C(=O)NCN3c2ccccc2)nn1` the value was “inactive”; for `O=C(C[C@@H]1CC[C@H]2[C@@H](COC[C@@H](O)CN2C(=O)Nc2ccc(C(F)(F)F)cc2)O1)NCCc1ccncc1`, “active”. Next, `CC(C)(ON=C(C(=O)NC1C(=O)N2C(C(=O)[O-])=C(C[n+]3ccccc3)CSC12)c1csc(N)n1)C(=O)O` (stereo not given): “inactive”; `NNC(=O)c1nc(-c2ccccc2)no1`: “inactive”. For `CO[C@@H]1CN(C)C(=O)c2cc(NC(=O)C3CCOCC3)ccc2OC[C@@H](C)N(C(=O)Nc2ccc(C(F)(F)F)cc2)C[C@H]1C` the value was “active”; for `COc1ccc2c3c([nH]c2c1)[C@H](CO)N(C[C@]13CN(CC2CCCCC2)C1)C(=O)Nc1cccc(c1)F`, “active”; for `Cc1ccc(-c2noc([C@H](C)c3ccc(CC(C)C)cc3)n2)cc1`, “inactive”.

On to `CNC1CCC(c2ccc(Cl)c(Cl)c2)c2ccccc21.Cl` (stereo not given), for which the growth inhibition call is “active”. For `O=C(C[C@@H]1C=C[C@@H](NC(=O)Nc2ccc3c(c2)OCO3)[C@H](CO)O1)NCCCN1CCOCC1` the value was “inactive”; for `COC(=O)c1c(CC[C@@H](CO)NC(=O)N[C@@H](Cc2ccccc2)Cn2cc(C3(O)CCCCC3)nn2)oc(C(C)=O)c1C(=O)OC`, “inactive”.

For `C[C@H](CO)N1C[C@H](C)[C@H](CN(C)C(=O)Nc2ccccc2)OCCCC[C@H](C)Oc2ccc(NS(=O)(=O)c3ccc(F)cc3)cc2C1=O`, the growth inhibition call is “inactive”. For `CCn1c(Cl)nc2c1c(=O)n(C)c(=O)n2C` the value was “inactive”; for `C[C@@H]1CN([C@@H](C)CO)C(=O)Cc2cc(NC(=O)Nc3ccc(F)cc3)ccc2O[C@@H]1CN(C)Cc1ccc(C(=O)Nc2ccccc2N)cc1`, “inactive”.

With `C[C@H]1CN([C@@H](C)CO)C(=O)CCCn2nncc2CO[C@@H]1CN(C)C(=O)Nc1cccc(C(F)(F)F)c1`, the growth inhibition call was “inactive”. As for `OCCOCc1nnn2c1CN(c1ncccn1)CCC2`, the growth inhibition call is “inactive”.

For `Cc1c2oc3c(C)ccc(C(=O)N[C@@H]4C(=O)N[C@@H](C(C)C)C(=O)N5CCC[C@H]5C(=O)N(C)CC(=O)N(C)[C@@H](C(C)C)C(=O)O[C@@H]4C)c3nc-2c(C(=O)N[C@@H]2C(=O)N[C@@H](C(C)C)C(=O)N3CCC[C@H]3C(=O)N(C)CC(=O)N(C)[C@@H](C(C)C)C(=O)O[C@@H]2C)c(N)c1=O`, the growth inhibition call is “active”. For `Cc1noc(C)c1NC(=O)Nc1ccc2c(c1)C(=O)N([C@H](C)CO)C[C@@H](C)[C@H](CN(C)S(=O)(=O)c1cn(C)cn1)O2`, the growth inhibition call was “inactive”.

Take `Cc1noc(C)c1NC(=O)Nc1ccc2c(c1)C(=O)N([C@H](C)CO)C[C@@H](C)[C@@H](CN(C)C(=O)Nc1ccc(C(F)(F)F)cc1)O2`: the growth inhibition call was “inactive”. On to `C[C@H]1CN([C@@H](C)CO)C(=O)c2cccc(NC(=O)C3CCCCC3)c2O[C@H]1CN(C)C(=O)Nc1ccc(C(F)(F)F)cc1`, for which the growth inhibition call is “inactive”. For `CCCN(C)C[C@@H]1OCCCC[C@@H](C)Oc2ccc(NC(=O)Nc3ccc(C(F)(F)F)cc3)cc2C(=O)N([C@H](C)CO)C[C@@H]1C` the value was “inactive”; for `Cc1ccc(S(=O)(=O)Nc2cccc3c2O[C@H](CN(C)S(=O)(=O)c2ccc(F)cc2)[C@@H](C)CN([C@H](C)CO)C3=O)cc1`, “inactive”; for `C=C1c2cccc(O)c2C(=O)[C@@H]2C(=O)[C@]3(O)C(=O)[C@@H](C(N)=O)C(=O)[C@@H](N(C)C)[C@@H]3[C@@H](O)[C@H]12`, “inactive”. For `CCn1cc(C(=O)O)c(=O)c2cc(F)c(N3CCNCC3)cc21` the value was “active”; for `Cc1noc(C)c1NC(=O)N(C)C[C@H]1OCCCC[C@@H](C)Oc2ccc(NS(=O)(=O)c3ccc(Cl)cc3)cc2C(=O)N([C@@H](C)CO)C[C@@H]1C`, “inactive”.

`Cc1cc(C(=O)Nc2cccc3c2O[C@@H](CN(C)C(=O)NC(C)C)[C@H](C)CN([C@@H](C)CO)C3=O)n(C)n1`: the growth inhibition call was “inactive”. On to `O=C(C[C@H]1CC[C@@H]2[C@H](COC[C@H](O)CN2C(=O)Nc2cccc(Cl)c2)O1)NCCCN1CCOCC1`, for which the growth inhibition call is “inactive”. Turning to `C[C@H](CO)N1C[C@H](C)[C@@H](CN(C)C(=O)Nc2ccc(C(F)(F)F)cc2)Oc2ccc(NC(=O)CCC(F)(F)F)cc2C1=O`, the growth inhibition call is “active”. On to `CC[C@@H]1OC(=O)[C@@H](C)[C@H](O[C@H]2C[C@@](C)(OC)[C@@H](O)[C@H](C)O2)[C@@H](C)[C@H](O)[C@@](C)(O[C@@H]2O[C@H](C)C[C@H](N(C)C)[C@H]2O)C[C@H](C)C(=O)[C@@H](C)[C@H](O)[C@@]1(C)O`, for which the growth inhibition call is “active”. For `CC(C)NC(=O)N(C)C[C@H]1Oc2ccc(NC(=O)Nc3ccc4c(c3)OCO4)cc2CC(=O)N([C@@H](C)CO)C[C@H]1C` the value was “inactive”.

Take `O=C(NO)c1ccc(C(=O)N/N=C/[C@H](O)[C@@H](O)[C@H](O)CO)cc1`: the growth inhibition call was “inactive”.

Regarding `C[C@H](CO)N1C[C@H](C)[C@@H](CN(C)S(=O)(=O)c2cn(C)cn2)Oc2ccc(NC(=O)Nc3ccc4c(c3)OCO4)cc2CC1=O`, the growth inhibition call was “inactive”.
